CYP2C19 act: cytochrome P450 2C19 (human) activation | P33261 | recombinant CYP2C19, luciferin-H EGE luminescence; hits give high values; 0 = fully inhibited enzyme, 1 = untreated enzyme | activation factor at 5 µM | 96,000 tested, under 10 active;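 active = activation factor of at least 2 at 5 µM in the primary screen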
Target sequence (P33261 whole entry, looked up): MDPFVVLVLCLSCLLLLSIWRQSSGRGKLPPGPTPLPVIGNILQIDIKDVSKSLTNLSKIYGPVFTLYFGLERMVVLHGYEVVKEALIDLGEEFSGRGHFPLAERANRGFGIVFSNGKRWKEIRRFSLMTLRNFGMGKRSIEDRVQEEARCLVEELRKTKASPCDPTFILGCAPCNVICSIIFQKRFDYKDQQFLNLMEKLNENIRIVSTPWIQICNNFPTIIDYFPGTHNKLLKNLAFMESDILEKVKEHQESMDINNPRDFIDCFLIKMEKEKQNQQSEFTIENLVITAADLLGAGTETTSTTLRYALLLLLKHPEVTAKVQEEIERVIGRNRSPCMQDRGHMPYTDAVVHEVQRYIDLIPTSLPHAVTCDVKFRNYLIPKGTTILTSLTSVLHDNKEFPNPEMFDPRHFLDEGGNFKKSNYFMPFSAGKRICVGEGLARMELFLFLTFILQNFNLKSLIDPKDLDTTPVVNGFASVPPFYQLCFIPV
CYP2C9 act: CYP2C9 (human) activation. P11712. recombinant CYP2C9, luciferin-H conversion, luminescence; hits give high values; factor 1 = untreated enzyme, 0 = blocked. activation factor at 5 µM. 96,000 tested, 1.4% active;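 active = activation factor of 2 or more for CYP2C9 at a 5 µM dose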
CYP2C9 inh: inhibitors of human CYP2C9; CYP2C9 Supersomes, luciferin-H conversion, luminescence; inhibition, % at 5 µM; 96,000 tested, 20% active;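 active = blocking of liver enzyme CYP2C9 beyond about 50% at 5 µM, limit read from the data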
PLAP activator: activators of human placental alkaline phosphatase. purified PLAP enzyme, luminescent substrate read-out; hits give high values. P05187. activation fold at 20 µM. 96,000 tested, 1.2% active; in the data active = activation fold above about 2
CYP2C19 inhib: inhibitors of human CYP2C19 | CYP2C19 Supersomes, luciferin-H EGE luminescence, 30 min | 96,000 tested, 21% active | AID 778 | P33261 | inhibition, % at 5 µM;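 active = CYP2C19 inhibition above a set limit at 5 µM in the primary screen, cut at about 50% in these data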
Numbers stand for hits; - = inactive. Compounds with a hit are over-represented: about 31% of the library has one in this group of screens.

SMILES	CYP2C19 act	CYP2C9 act	CYP2C9 inh	PLAP activator	CYP2C19 inhib
CCOC(=O)c1oc2cccc(O)c2c1CN(Cc1ccccc1)C(C)=O	-	-	-	-	67
COc1ccc(C)cc1NC(=O)C(=O)NCc1ccncc1	-	-	78	-	-
Cc1ccc(S(=O)(=O)/C(C#N)=C/c2c(N3CCC(C(N)=O)CC3)nc3c(C)cccn3c2=O)cc1	-	-	80.5	-	-
Cc1ccc(S(=O)(=O)N(C)c2ccc(C(=O)N3CCN(Cc4ccc5c(c4)OCO5)CC3)cc2)cc1	-	-	54	2	55
Cc1ccc(S(=O)(=O)Cc2nc3ccccc3c(=O)[nH]2)cc1	-	-	-	-	85
COC(=O)Nc1nnc(-c2ccccc2Cl)s1	-	-	-	-	-
Cn1c(=O)c2c(nc(SCC(=O)O)n2Cc2cccc(C(F)(F)F)c2)n(C)c1=O	-	-	-	-	-
O=C(CNc1ccc(C(F)(F)F)cc1[N+](=O)[O-])OCC(=O)c1ccccc1	-	-	55.1	-	-
CSc1nnc(Cn2c(=O)sc3ccccc32)n1CCc1ccccc1	-	-	-	-	-
O=C(Cc1ccc(NS(=O)(=O)c2ccc(F)cc2)cc1)NCc1ccccc1	-	-	94.3	-	75.5
COc1ccc2sc(C)nc2c1NC(C)=O	-	-	84	-	-
Cc1ccc(S(=O)(=O)N2CCOCC2)cc1NC(=O)COC(=O)CCC(=O)c1cccs1	-	-	-	-	-
COc1cccc(C2CC(c3ccc(Cl)cc3Cl)n3nc(N)nc3N2)c1 (stereo not drawn)	-	-	-	-	90.3
COc1ccc(S(=O)(=O)n2nc(OC(=O)c3c(-c4ccccc4Cl)noc3C)cc2N)cc1	-	-	94	-	-
COc1ccc2c(c1)C1(Nc3ccccc3C(=O)N1c1ccccc1)C(=O)N2 (stereo not drawn)	-	-	87	-	-
CC1CCCN(S(=O)(=O)c2cc(Cl)ccc2Cl)C1 (stereo not drawn)	-	2.4	-	-	96
O=C1CCCc2c1nn(-c1ccccc1)[n+]2[O-]	-	-	-	-	-
CCN1CCCC1CNCc1ccc(Cl)cc1Cl (stereo not drawn)	-	-	-	-	-
Cc1ccnc(NC(=S)NC(=O)/C=C/c2ccco2)c1	-	-	53	-	-
O=C1C2CC=C(Cl)CC2C(=O)N1CC1OCCc2ccccc21 (stereo not drawn)	-	-	55.0	-	74.0
c1ccc2nc(N3CCOCC3)cnc2c1	-	-	-	-	-
OC(c1ccc(Cl)cc1Cl)C(Cc1cccnc1)n1cncn1 (stereo not drawn)	-	-	-	-	86
O=C(CSc1nnc(COc2ccc3c(c2)CCCC3)o1)Nc1ccc(F)cc1	-	-	-	-	-
CC1=NC(Nc2nc(C)c3ccccc3n2)=NC(C)(C)C1	-	-	-	-	-
O=C(O)C1C2CCC(O2)C1C(=O)NCc1ccncc1 (stereo not drawn)	-	-	-	-	-
SMILES	CYP2C19 act	CYP2C9 act	CYP2C9 inh	PLAP activator	CYP2C19 inhib
COc1cc(-c2noc(-c3ccco3)n2)cc(OC)c1OC	-	-	-	-	-
Cc1cc(C)c(S(=O)(=O)c2ccccc2C)c(Cl)n1	-	3.6	-	-	66
CC(C)COc1ccc(C(=O)N/C(=C\c2cccc([N+](=O)[O-])c2)C(=O)OC(C)C)cc1	-	-	-	-	-
CC(=NC1CC1)c1c(-c2ccccc2)[nH]n(-c2nc3ccccc3s2)c1=O	-	-	-	-	-
CC(=O)N1CCCc2cc(S(=O)(=O)NC(C(=O)NCc3ccc(C)cc3)C(C)C)ccc21 (stereo not drawn)	-	-	-	-	-
O=C(COC(=O)c1ccc(S(=O)(=O)N2CCCC2)cc1)NCc1ccc(F)cc1	-	-	-	-	-
Cc1[nH]c(C)c(C(=O)O)c1CNC1CCCCC1C (stereo not drawn)	-	-	-	-	-
Cc1cc(OCC(=O)N2CCCC2)ccc1Cl	-	-	-	-	85
C=CCN1C(=O)C(CC(=O)Nc2ccc(OC)cc2)N(Cc2ccco2)C1=S (stereo not drawn)	-	-	-	-	95.7
Cc1noc(C)c1C(c1ccccc1)c1ccccc1	-	-	76	-	94
Cc1cc(C)n(Cc2ccc(C(=O)NCc3ccco3)o2)n1	-	-	-	-	-
COc1cc(NC(=O)C2CCCCC2)c2ncccc2c1	-	2.1	-	-	-
Cc1nc2ccc(C(=O)O)cc2c2c1CC(C)S2 (stereo not drawn)	-	-	-	-	-
COc1ccccc1N(CC(=O)NCC1CCCO1)C(=O)CNS(=O)(=O)c1ccc(C)cc1 (stereo not drawn)	-	-	-	-	-
Cc1cc(C)n(-c2nnc3n2N=C(c2ccccc2)CS3)n1	-	-	-	-	51.0
CCc1ccc2c(CN(CC)Cc3nc4ccccc4c(=O)[nH]3)cc(=O)oc2c1	-	-	-	-	-

Assay outcomes as filed in PubChem BioAssay.
